Experimental data reported in the supplement of paper PMC6555819.

What was measured:
Assay in all cases: PBM binding z-score (relative to random genomic background probes); higher = stronger binding; sequences stand for … in GC…GCGATTGACAGCGTAGAATGAAGG
[1] = tested on: RARb homodimer (NR concentration 270 nM)
In short: (§1)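 Binding z-scores were set against random background probes. The data came from custom Agilent 4×180K protein-binding microarrays carrying double-stranded probes with 34-nt variable regions, incubated 1 h with ligand-free nuclear receptor dimers. Partner-specific antibodies detected binding, and scanned fluorescence was regression-normalized.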

[2] = tested on: RARg:RXRa (NR concentration 270 nM, RXRa partner concentration 90 nM)
In short: as §1

[3] = tested on: RARg homodimer (NR concentration 270 nM)
In short: as §1

[4] = tested on: RXRa DBDmut IVT, anti-RXR (DBD mutation: RXRa K156A/R161A, NR concentration 90 nM)
In short: as §1

[5] = tested on: RXRa homodimer (NR concentration 180 nM)
In short: as §1

[6] = tested on: THRa:RXRa (NR concentration 90 nM, RXRa partner concentration 90 nM)
In short: as §1

[7] = tested on: THRa homodimer (NR concentration 90 nM)
In short: as §1

[8] = tested on: VDR:RXRa (NR concentration 270 nM, RXRa partner concentration 90 nM)
In short: as §1

[9] = tested on: VDR homodimer (NR concentration 270 nM)
In short: as §1

Row | Sequence | PBM binding z-score [1] | PBM binding z-score [2] | PBM binding z-score [3] | PBM binding z-score [4] | PBM binding z-score [5] | PBM binding z-score [6] | PBM binding z-score [7] | PBM binding z-score [8] | PBM binding z-score [9]
1 | TCTTGTAGATCAATAGAGATTAAGAAAGTGCGCT | -0.717 | 0.0195 | 0.0177 | 0.545 | 0.326 | -0.317 | -1.06 | 0.285 | -0.336
2 | AGAACGAGGGCACGCTGAGTTGAGAGCAGAGTAG | 1.24 | 2.01 | 2.05 | 1.81 | 1.57 | 1.95 | -0.054 | 1.59 | 1.29
3 | TCATATAGGTAAATGCTAGGTGAAATTCCGATCT | 0.107 | 0.506 | 0.4 | 1.46 | 0.811 | 1.29 | 0.404 | 0.761 | -0.0885
4 | AATACAGGGTCGTCGTAGGCCAGAGTACGCACAG | 1.42 | 2.13 | 1.29 | 1.76 | 2.81 | 3.4 | 0.245 | 2.62 | 1.78
5 | CCGACTGGGACAAAGGTTACCATACTCAGTACGA | 1.88 | 2.42 | 1.43 | 0.478 | 2.21 | 1.75 | 0.208 | 1.14 | -0.0207
6 | GCAATTAGTTGAAAGGGCAACCGAATGATTCTCG | 2 | 1.14 | 1.24 | 0.685 | 1.25 | 0.471 | -0.13 | 0.238 | 0.159
7 | CCTAGTTGGTCGAGGTCACACACGCTATAGGTAC | 3.98 | 4.6 | 4.42 | 2.64 | 5.16 | 4.16 | 4.15 | 4.8 | 4.51
8 | AGAGACAGGTGAGTGAAGGTAACTCAGCTGGACG | 0.498 | 0.327 | 0.547 | -0.787 | 0.592 | 1.75 | 0.04 | -0.141 | -0.14
9 | CCTGCTAGGTCATGGTCCGCTAATCTACAGTATG | 2.55 | 3.73 | 4.05 | 1.74 | 2.66 | 2.86 | 1.1 | 1.27 | 0.414
10 | TATACAGCGTCAAAGGCCAGAGTACGAATGTCGA | 0.415 | 0.284 | 0.525 | -1.06 | 0.258 | -0.433 | -1.11 | -0.305 | -0.0431
11 | CCAGACAGGTGAGAAGGTAACTAAGCCTCGATTA | 0.66 | 0.524 | 0.586 | -0.275 | 0.277 | 0.221 | -0.101 | -0.0342 | -0.0907
12 | TCTTATAGATCAACAGGAGGTTAAGAAAGATCGA | 0.606 | 1.45 | 0.65 | 1.06 | 1.47 | 1.05 | -0.19 | 1.01 | -0.0267
13 | TCTAGTTGGTCAAAGGTCACACCCTCGAAATGCG | 5.03 | 6.9 | 6.12 | 2.29 | 8.03 | 4.02 | 2.2 | 5.06 | 3.2
14 | CCTAGTGGGCCATTCAGAGGTCATTGATCATATG | 3.74 | 4.53 | 3.07 | 0.957 | 3.76 | 3.08 | 1.34 | 3.85 | 3.53
15 | CCTAGGTGGTCAGGAGGTCACACACCGGATATGA | 4.34 | 5.44 | 4.63 | 0.00245 | 5.16 | 3.45 | 2.2 | 3.76 | 2.85
16 | CCTTGTTGGTCAGGAGGTCACACACCGGATATGA | 4.42 | 4.76 | 4.32 | 0.608 | 4.89 | 3.33 | 2.47 | 3.79 | 2.17
